This is part of a sample that, as a whole, favours compounds with a hit. Of some 83,000 tested, about 20% had one in any assay.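 Activity criterion: percent growth below 10, measured after cells in 96-well plates were exposed to a single compound concentration for 48 hours.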 Activity calls are given as the source filed them.
How the values were obtained:
Test in all cases: NCI-60 one-dose screen, 48 h (100 = growth as untreated, 0 = no growth, -100 = all killed)
Conditions in all cases: 10 µM unless noted
MDA-MB-435 melanoma = tested on: MDA-MB-435 melanoma
SW-620 colon = tested on: SW-620 colon
MCF7 breast = tested on: MCF7 breast
HCT-116 colon = tested on: HCT-116 colon
HCC-2998 colon = tested on: HCC-2998 colon
KM12 colon = tested on: KM12 colon
BT-549 breast = tested on: BT-549 breast

Measured: growth

O=C1C=C(O)C(=O)C(CC2=C(O)C(=O)C=C(O)C2=O)=C1O
inactive: MDA-MB-435 melanoma 100% | SW-620 colon 97.8% | MCF7 breast 105% | HCT-116 colon 106% | HCC-2998 colon 97.2% | KM12 colon 104%

COc1cccc(/C=N/NC(=O)c2ccccc2Nc2ccnc(C(F)(F)F)c2)c1O
inactive: BT-549 breast 25.8% | MDA-MB-435 melanoma 31.9% | SW-620 colon 31.9% | HCT-116 colon 12.8% | HCC-2998 colon 51.2% | KM12 colon 38.8%
active: MCF7 breast 3.13%

C/C1=C\CC[C@@]2(C)O[C@H]2[C@H]2OC(=O)C(CN3CCN(CC4C(=O)O[C@H]5[C@H]4CC/C(C)=C/CC[C@@]4(C)O[C@@H]54)CC3)[C@@H]2CC1 (stereo partly specified)
inactive: BT-549 breast 105% | MDA-MB-435 melanoma 89.1% | SW-620 colon 86.3% | MCF7 breast 74.4% | HCT-116 colon 88% | KM12 colon 98.5%

O=C(CCl)Oc1ccc(-c2ccccc2)c(Br)c1
inactive: BT-549 breast 104% | MDA-MB-435 melanoma 104% | SW-620 colon 104% | MCF7 breast 103% | HCT-116 colon 108% | HCC-2998 colon 109% | KM12 colon 104%

Cc1ccc(C(SCC(N)C(=O)O)(c2ccccc2)c2ccc(C)cc2)cc1 (stereo unspecified)
active: MDA-MB-435 melanoma -23.5% | HCT-116 colon 6.49% | HCC-2998 colon -20.5% | KM12 colon 2.64%
inactive: BT-549 breast 30.6% | SW-620 colon 15.9% | MCF7 breast 12.3%

O=C(O)COc1ccc(Cl)cc1C1CCCCC1
inactive: BT-549 breast 117% | MDA-MB-435 melanoma 107% | SW-620 colon 104% | MCF7 breast 104% | HCT-116 colon 101% | KM12 colon 103%

O=C(O)c1c(=O)cccc2ssc12
active: SW-620 colon -34.4% | MCF7 breast -17% | HCT-116 colon 2.36% | KM12 colon 3.59%
inactive: BT-549 breast 20.2% | MDA-MB-435 melanoma 23.3% | HCC-2998 colon 13.5%

CCCOc1ccc2nc(NC(=O)OC)[nH]c2c1
active: MDA-MB-435 melanoma -49.3% | HCC-2998 colon -14%
inactive: BT-549 breast 33.4% | SW-620 colon 22.8%

COc1ccc(CN2c3ccccc3Oc3ccccc32)cc1O
active: MDA-MB-435 melanoma 9.49%
inactive: BT-549 breast 39.9% | SW-620 colon 27% | MCF7 breast 27.3% | HCT-116 colon 13.7% | KM12 colon 20.9%

O=C(/C=C/C=C/c1ccc2c(c1)OCO2)N/N=C\c1ccc(O)cc1O
inactive: BT-549 breast 27.3% | MDA-MB-435 melanoma 32.6% | SW-620 colon 26.5% | MCF7 breast 14.1% | HCC-2998 colon 38.9% | KM12 colon 23.4%
active: HCT-116 colon 8.67%

COc1ccc2c(c1)O/C(=C\c1cccc(OCC(=O)Nc3nc4c(s3)CCCC4)c1)C2=O
inactive: BT-549 breast 105% | MDA-MB-435 melanoma 83.1% | SW-620 colon 89.1% | MCF7 breast 86.1% | HCT-116 colon 77.7% | KM12 colon 82%

COc1ccc(Nc2cc(C)nc(N3CCN(c4ccnc5cc(Cl)ccc45)CC3)n2)cc1
active: MDA-MB-435 melanoma 2.27% | MCF7 breast 9.32%
inactive: BT-549 breast 51.2% | SW-620 colon 25.4% | HCC-2998 colon 41.2%

CC(C)(C)c1cc(C(C)(C)C)cc(S(=O)(=O)Nc2cc3ccccc3cc2C(=O)NCCN)c1
inactive: BT-549 breast 101% | HCT-116 colon 11.9%
active: MDA-MB-435 melanoma 0.859% | SW-620 colon -78% | MCF7 breast -10.6% | HCC-2998 colon -38.6% | KM12 colon -33.4%

CSc1nc(Nc2cccc(NC(=O)CCl)c2)c(C#N)c(-c2cccc([N+](=O)[O-])c2)n1
active: SW-620 colon 7.84% | MCF7 breast 0% | HCT-116 colon -6.05%
inactive: BT-549 breast 14.3% | MDA-MB-435 melanoma 45.3% | HCC-2998 colon 105% | KM12 colon 88.5%

Cc1cc(Nc2ccc(C)c(Cl)c2)n2nc(C(F)(F)F)nc2n1
inactive: BT-549 breast 69.6% | MDA-MB-435 melanoma 34.5% | SW-620 colon 40.6% | MCF7 breast 77.9% | HCT-116 colon 18.5% | HCC-2998 colon 74.5% | KM12 colon 62%

O=C1NC(=S)N[C@H]1CC(=O)n1cnc2ccccc21
inactive: BT-549 breast 102% | MDA-MB-435 melanoma 105% | SW-620 colon 97.2% | MCF7 breast 68.7% | HCT-116 colon 104% | HCC-2998 colon 103% | KM12 colon 100%

Nc1n[nH]c2cc(F)c([C@@H]3Nc4ccc5[nH]ncc5c4[C@H]4C5CCC(C5)[C@@H]34)cc12 (stereo partly specified)
active: BT-549 breast -7.74% | MDA-MB-435 melanoma -15.3% | HCT-116 colon -29.3% | KM12 colon 1.62%
inactive: SW-620 colon 21.7% | MCF7 breast 16.3% | HCC-2998 colon 15.9%

CCOC(=O)n1cc(-c2nonc2-c2cn(C)c3ncccc23)c2ccccc21
inactive: BT-549 breast 87.9% | MDA-MB-435 melanoma 50.2% | SW-620 colon 76.6% | MCF7 breast 35% | HCT-116 colon 80.4% | HCC-2998 colon 89.6% | KM12 colon 66.5%

Cc1cc(C)nc(SC2=C(Nc3cc(Cl)ccc3O)C(=O)N(Cc3ccccc3)C2=O)n1
active: KM12 colon -23.1% [30 µM]
inactive: BT-549 breast 85.2% [30 µM] | MDA-MB-435 melanoma 71.6% [30 µM] | SW-620 colon 91.8% [30 µM] | MCF7 breast 46.4% [30 µM] | HCT-116 colon 83% [30 µM]

COc1cccc(NC(=O)c2sc3nc(C)c(C(C)=O)cc3c2N)c1
inactive: BT-549 breast 53.7% | SW-620 colon 39.3% | MCF7 breast 30.1% | HCT-116 colon 37.8% | HCC-2998 colon 54.5% | KM12 colon 37.8%
active: MDA-MB-435 melanoma -41.1%

C=C(C)[C@@H]1CC[C@]2(C(=O)OC)CC[C@]3(C)[C@H](CC[C@@H]4[C@@]5(C)C/C(=C/c6ccc(OC)cc6)C(=O)C(C)(C)[C@@H]5CC[C@]43C)[C@@H]12
inactive: BT-549 breast 96.6% | MDA-MB-435 melanoma 72.1% | SW-620 colon 62.5% | MCF7 breast 49.1% | HCT-116 colon 41.8% | HCC-2998 colon 92.4% | KM12 colon 94.3%
